From the supplement of paper PMC8728848
This excerpt belongs to a sample that is enriched for the strongest signals.

Key:
Experiment in all cases: glycan array binding signal (z-score within array); higher = stronger binding
Conditions in all cases: glycan notation: IUPAC condensed, linker removed
[1] = target: Fuc(a1-2)Gal(b1-3)GalNAc(b1-3)Gal
Procedure, shortened: (§1)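 Negative Z-scores can be read as non-binding. The Z-score is calculated within each array and then averaged across arrays of one protein sequence at different concentrations or buffers and across linkers. Arrays, 3228 in all, were curated from the Consortium for Functional Glycomics database and kept only where the protein sequence was available.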

[2] = target: Fuc(a1-2)Gal(b1-4)Glc
Procedure, shortened: as §1

[3] = target: Fuc(a1-2)Gal(b1-4)GlcNAc(b1-2)Man(a1-3)[Fuc(a1-2)Gal(b1-4)GlcNAc(b1-2)Man(a1-6)]Man(b1-4)GlcNAc(b1-4)[Fuc(a1-6)]GlcNAc
Procedure, shortened: as §1

[4] = target: Fuc(a1-2)[Gal(a1-3)]Gal(b1-3)GalNAc(b1-3)Gal(a1-4)Gal(b1-4)Glc
Procedure, shortened: as §1

[5] = target: Fuc(a1-2)[Gal(a1-3)]Gal(b1-3)GlcNAc
Procedure, shortened: as §1

[6] = target: Fuc(a1-2)[Gal(a1-3)]Gal(b1-4)GlcNAc(b1-2)Man(a1-3)[Fuc(a1-2)[Gal(a1-3)]Gal(b1-4)GlcNAc(b1-2)Man(a1-6)]Man(b1-4)GlcNAc(b1-4)GlcNAc
Procedure, shortened: as §1

[7] = target: Fuc(a1-2)[Gal(a1-3)]Gal(b1-4)GlcNAc(b1-6)GalNAc
Procedure, shortened: as §1

[8] = target: Gal(a1-3)Gal(b1-3)GlcNAc
Procedure, shortened: as §1

[9] = target: Gal(a1-3)Gal(b1-3)GlcNAc(b1-6)GalNAc
Procedure, shortened: as §1

[10] = target: Gal(a1-3)Gal(b1-4)GlcNAc(b1-3)GalNAc
Procedure, shortened: as §1

[11] = target: Gal(a1-4)GlcNAc
Procedure, shortened: as §1

[12] = target: Gal(b1-3)Gal
Procedure, shortened: as §1

[13] = target: Gal(b1-3)Gal(b1-4)GlcNAc
Procedure, shortened: as §1

[14] = target: Gal(b1-3)GlcNAc(a1-6)Gal(b1-4)GlcNAc
Procedure, shortened: as §1

[15] = target: Gal(b1-3)GlcNAc(b1-2)Man
Procedure, shortened: as §1

[16] = target: Gal(b1-3)GlcNAc(b1-3)Gal(b1-3)GlcNAc
Procedure, shortened: as §1

[17] = target: Gal(b1-3)GlcNAc(b1-6)GalNAc
Procedure, shortened: as §1

[18] = target: Gal(b1-3)[Fuc(a1-4)]GlcNAc(b1-3)Gal(b1-3)[Fuc(a1-4)]GlcNAc
Procedure, shortened: as §1

[19] = target: Gal(b1-4)Glc6S
Procedure, shortened: as §1

[20] = target: Gal(b1-4)GlcNAc(a1-6)Gal(b1-4)GlcNAc
Procedure, shortened: as §1

[21] = target: Gal(b1-4)GlcNAc(b1-2)Man
Procedure, shortened: as §1

[22] = target: Gal(b1-4)GlcNAc(b1-3)Gal(b1-3)GlcNAc
Procedure, shortened: as §1

[23] = target: Gal(b1-4)GlcNAc(b1-3)Gal(b1-4)GlcNAc(b1-3)Gal(b1-4)GlcNAc(b1-2)Man(a1-3)[Gal(b1-4)GlcNAc(b1-3)Gal(b1-4)GlcNAc(b1-3)Gal(b1-4)GlcNAc(b1-2)Man(a1-6)]Man(b1-4)GlcNAc(b1-4)GlcNAc
Procedure, shortened: as §1

[24] = target: Gal(b1-4)GlcNAc(b1-6)GalNAc
Procedure, shortened: as §1

[25] = target: Gal3S(b1-3)GalNAc
Procedure, shortened: as §1

[26] = target: Gal3S(b1-4)Glc
Procedure, shortened: as §1

[27] = target: Gal3S(b1-4)[Fuc(a1-3)]GlcNAc
Procedure, shortened: as §1

[28] = target: Gal3S(b1-4)[Fuc(a1-3)]GlcNAc6S
Procedure, shortened: as §1

[29] = target: Gal4S(b1-4)GlcNAc
Procedure, shortened: as §1

[30] = target: Gal6S(b1-4)GlcNAc
Procedure, shortened: as §1

[31] = target: GalNAc(b1-3)Gal
Procedure, shortened: as §1

[32] = target: Glc(a1-4)Glc
Procedure, shortened: as §1

[33] = target: GlcNAc(a1-4)Gal(b1-4)GalNAc
Procedure, shortened: as §1

[34] = target: GlcNAc(a1-4)Gal(b1-4)GlcNAc(b1-3)Gal(b1-4)[Fuc(a1-3)]GlcNAc(b1-3)Gal(b1-4)[Fuc(a1-3)]GlcNAc
Procedure, shortened: as §1

[35] = target: GlcNAc(b1-2)Man(a1-3)[GlcNAc(b1-2)Man(a1-6)]Man(b1-4)GlcNAc(b1-4)GlcNAc
Procedure, shortened: as §1

[36] = target: GlcNAc(b1-3)Gal(b1-4)GlcNAc(b1-3)Gal(b1-4)GlcNAc(b1-2)Man(a1-3)[GlcNAc(b1-3)Gal(b1-4)GlcNAc(b1-3)Gal(b1-4)GlcNAc(b1-2)Man(a1-6)]Man(b1-4)GlcNAc(b1-4)[Fuc(a1-6)]GlcNAc
Procedure, shortened: as §1

[37] = target: GlcNAc(b1-3)Gal(b1-4)GlcNAc(b1-6)[GlcNAc(b1-3)Gal(b1-3)]GalNAc
Procedure, shortened: as §1

[38] = target: GlcNAc(b1-3)GalNAc
Procedure, shortened: as §1

[39] = target: Man(a1-2)Man(a1-2)Man(a1-3)Man
Procedure, shortened: as §1

[40] = target: Man(a1-2)Man(a1-6)[Man(a1-3)]Man(a1-6)[Man(a1-2)Man(a1-2)Man(a1-3)]Man
Procedure, shortened: as §1

[41] = target: Man(a1-3)[Man(a1-6)]Man(b1-4)GlcNAc(b1-4)[Fuc(a1-6)]GlcNAc
Procedure, shortened: as §1

[42] = target: Man(a1-6)Man
Procedure, shortened: as §1

[43] = target: Neu5Ac(a2-3)Gal(b1-3)GlcNAc6S
Procedure, shortened: as §1

[44] = target: Neu5Ac(a2-3)Gal(b1-3)[Neu5Ac(a2-6)]GalNAc
Procedure, shortened: as §1

[45] = target: Neu5Ac(a2-3)Gal(b1-4)Glc
Procedure, shortened: as §1

[46] = target: Neu5Ac(a2-3)Gal(b1-4)GlcNAc(b1-2)Man
Procedure, shortened: as §1

[47] = target: Neu5Ac(a2-3)Gal(b1-4)GlcNAc(b1-2)[Neu5Ac(a2-3)Gal(b1-4)GlcNAc(b1-4)]Man(a1-3)[GlcNAc(b1-4)][Neu5Ac(a2-3)Gal(b1-4)GlcNAc(b1-2)[Neu5Ac(a2-3)Gal(b1-4)GlcNAc(b1-6)]Man(a1-6)]Man(b1-4)GlcNAc(b1-4)GlcNAc
Procedure, shortened: as §1

[48] = target: Neu5Ac(a2-3)Gal(b1-4)GlcNAc(b1-3)Gal(b1-4)GlcNAc
Procedure, shortened: as §1

[49] = target: Neu5Ac(a2-3)Gal(b1-4)GlcNAc(b1-3)Gal(b1-4)GlcNAc(b1-6)[Gal(b1-3)]GalNAc
Procedure, shortened: as §1

[50] = target: Neu5Ac(a2-3)Gal(b1-4)GlcNAc(b1-6)[Gal(b1-3)]GalNAc
Procedure, shortened: as §1

[51] = target: Neu5Ac(a2-3)Gal(b1-4)[Fuc(a1-3)]GlcNAc(b1-3)Gal(b1-4)[Fuc(a1-3)]GlcNAc(b1-3)Gal(b1-4)[Fuc(a1-3)]GlcNAc
Procedure, shortened: as §1

[52] = target: Neu5Ac(a2-6)Gal(b1-4)Glc
Procedure, shortened: as §1

[53] = target: Neu5Ac9Ac(a2-3)Gal(b1-3)GlcNAc
Procedure, shortened: as §1

[54] = target: Neu5Gc(a2-3)Gal(b1-4)GlcNAc(b1-3)Gal(b1-4)GlcNAc(b1-2)Man(a1-3)[Neu5Gc(a2-3)Gal(b1-4)GlcNAc(b1-3)Gal(b1-4)GlcNAc(b1-2)Man(a1-6)]Man(b1-4)GlcNAc(b1-4)GlcNAc
Procedure, shortened: as §1

B1: Cohesin-hMARCO (Homo sapiens) (protein)
chain: LDDLDAVRIKVDTVNAKPGDTVRIPVRFSGIPSKGIANCDFVYSYDPNVLEIIEIEPGDIIVDPNPDKSFDTAVYPDRKIIVFLFAEDSGTGAYAITKDGVFATIVAKVKEGAPNGLSVIKFVEVGGFANNDLVEQKTQFFDGGANVGDTTEPATPTTPVTTPTTTDDLDAASVRIVGSSNRGRAEVYYSGTWGTICDDEWQNSDAIVFCRMLGYSKGRALYKVGAGTGQIWLDNVQCRGTESTLWSCTKNSWGHHDCSHEEDAGVECSVHHHHHH
glycan array binding signal (z-score) [1]: 3.9 | glycan array binding signal (z-score) [2]: 0.78 | glycan array binding signal (z-score) [3]: -0.156 | glycan array binding signal (z-score) [4]: -0.528 | glycan array binding signal (z-score) [5]: 2.72 | glycan array binding signal (z-score) [6]: -0.358 | glycan array binding signal (z-score) [7]: -0.528 | glycan array binding signal (z-score) [8]: 11.2 | glycan array binding signal (z-score) [9]: 2.88 | glycan array binding signal (z-score) [10]: -0.296 | glycan array binding signal (z-score) [11]: -0.083 | glycan array binding signal (z-score) [12]: -0.397 | glycan array binding signal (z-score) [13]: -0.262 | glycan array binding signal (z-score) [14]: -0.309 | glycan array binding signal (z-score) [15]: -0.288 | glycan array binding signal (z-score) [16]: -0.434 | glycan array binding signal (z-score) [17]: 1.7 | glycan array binding signal (z-score) [18]: 5.33 | glycan array binding signal (z-score) [19]: -0.057 | glycan array binding signal (z-score) [20]: 0.044 | glycan array binding signal (z-score) [21]: -0.48 | glycan array binding signal (z-score) [22]: -0.462 | glycan array binding signal (z-score) [23]: 0.365 | glycan array binding signal (z-score) [24]: 1.21 | glycan array binding signal (z-score) [25]: 0.13 | glycan array binding signal (z-score) [26]: 3.03 | glycan array binding signal (z-score) [27]: -0.386 | glycan array binding signal (z-score) [28]: 3.73 | glycan array binding signal (z-score) [29]: -0.154 | glycan array binding signal (z-score) [30]: -0.215 | glycan array binding signal (z-score) [31]: 3.14 | glycan array binding signal (z-score) [32]: -0.037 | glycan array binding signal (z-score) [33]: -0.39 | glycan array binding signal (z-score) [34]: -0.104 | glycan array binding signal (z-score) [35]: -0.381 | glycan array binding signal (z-score) [36]: -0.453 | glycan array binding signal (z-score) [37]: -0.586 | glycan array binding signal (z-score) [38]: -0.3 | glycan array binding signal (z-score) [39]: 3.08 | glycan array binding signal (z-score) [40]: -0.013 | glycan array binding signal (z-score) [41]: -0.571 | glycan array binding signal (z-score) [42]: 3.28 | glycan array binding signal (z-score) [43]: 0.039 | glycan array binding signal (z-score) [44]: -0.255 | glycan array binding signal (z-score) [45]: -0.436 | glycan array binding signal (z-score) [46]: 0.296 | glycan array binding signal (z-score) [47]: -0.288 | glycan array binding signal (z-score) [48]: -0.514 | glycan array binding signal (z-score) [49]: -0.369 | glycan array binding signal (z-score) [50]: -0.481 | glycan array binding signal (z-score) [51]: -0.404 | glycan array binding signal (z-score) [52]: -0.411 | glycan array binding signal (z-score) [53]: 4.33 | glycan array binding signal (z-score) [54]: 0.016
